Many of the other results were omitted from the sample, so hits are more common in it than they were.
Tg IFNy HTS = T. gondii growth inhibition under IFN-gamma. activity change, negative = inhibition, % (concentration not given with the values). hit rate 3.8% among 69,000. Toxoplasma gondii growth in IFN-gamma-treated host cells; active compounds read low; in the data active = activity change below about -70%, passing the limit was not always enough;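 note: host cells are HeLa cells infected with Toxoplasma gondii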
* = called active by the depositor; i = inactive.

SMILES	Tg IFNy HTS
CC(C)=CCC/C(C)=C/COc1ccc2ccc(=O)oc2c1	18.6
Cc1ccc(NC(=O)N2CCN(Cc3nc(-c4cccc(Cl)c4)oc3C)CC2)c(Cl)c1	1.1
Cc1ccc(Cl)cc1NC(=O)c1c(O)c2ccccc2n(-c2ccccc2)c1=O	-5.7
CCOc1ccc(CNC(=O)c2ccc(-c3nc(CN4CCc5ccccc54)c(C)o3)cc2)cc1	10.2
CC1(C)NC(=O)N(CCCC(=O)O)C1=O	34.2
Cc1ccccc1NC(=O)CC(=O)NCCOc1c(C)cccc1Cl	-4.8
Cc1[nH]c2ccc(CNC(=O)C3CC(=O)N(Cc4ccccn4)C3)cc2c1C (configuration not stated)	4.8
O=C(NCc1cccnc1)c1cccnc1Nc1cccc(C(F)(F)F)c1	-63.1
O=C1NC(=O)[C@@H]2CN(Cc3cc4n(n3)CCCNC4)C[C@H]12	12.1
CCc1cccc(NC(=O)N2CCC3(CC2)COCCN(CC(=O)N(C)C)C3)c1	29.7
CC(C)n1nc(Cn2cccc2)c2c1CN(CC1CCOC1)C2 (configuration not stated)	3.2
O=C1C(=O)N2C(=C1C(=O)N1CCCCCC1)c1ccccc1CC21CCCC1	117.3
COc1cc(C)c(C(c2ccc(N(C)C)cc2)c2ccc(N(C)C)cc2)cc1C	-96.7*
COc1ccc2[nH]c(=O)c(CNc3ccc4c(c3)-c3ccccc3S(=O)(=O)N4)cc2c1	27.5
Cc1cccc(-n2ncc3c(NCCCn4ccnc4)ncnc32)c1	58.2
Cn1c(C(=O)C2CC2)cc2c1c1ccccc1n2CC1CC1	1.4
COc1ccc2[nH]c3c(c2c1)CCN(C(=O)c1ccc(C)cc1)C31C(=O)Nc2ccccc21 (configuration not stated)	-97.2*
O=C(NCCC1CCN(C2CCCC2)CC1)C1CCOC1 (configuration not stated)	1.3
CCOc1ccc(S(=O)(=O)N2CCC3(CC2)c2cccn2-c2ccc(C)cc2N3CC)cc1	-91.7*
Cc1ccc(S(=O)(=O)N(C)C[C@H]2OCCCC[C@H](C)Oc3ccc(NC(=O)c4ccncc4)cc3C(=O)N([C@@H](C)CO)C[C@H]2C)cc1	75.0
CC1N(CCN(C)C)C(=O)COC12CCN(Cc1cnn(C)c1)CC2 (configuration not stated)	4.0
CN1C(=O)CCc2cc(NC(=O)CC3CCCCC3)ccc21	36.0
CCOc1ccc2[nH]c(=O)c(CNCCO)cc2c1	-101.1*
COc1ccccc1NC(=O)Nc1ccc(-c2nc(-c3cc(C)ccc3C)co2)cc1	-35.8
CCOC(=O)c1sc(NN=C2Cc3ccccc3C2)nc1C	i
SMILES	Tg IFNy HTS
Cc1oc(-c2ccc(C(=O)NCc3cccs3)cc2)nc1CN1CCN(c2ccccc2)CC1	-57.1
O=C(CCc1c[nH]c2ccccc12)N1CCN(c2cc(-c3cccnc3)[nH]n2)CC1	104.0
COc1ccc2c3c([nH]c2c1)[C@H](CO)N(S(C)(=O)=O)CC31CCN(CC2CCCC2)CC1	129.6
CC(C)CN1CCN(C(=O)NCc2ccc(F)cc2)C(C)C1=O (configuration not stated)	-4.3
Cc1ccc2c(c1C)-n1cccc1C1(CCN(C(=O)c3c(F)cccc3F)CC1)N2	35.1
CCN1c2cc(C)ccc2-n2cccc2C12CCN(S(=O)(=O)c1ccc(C(C)C)cc1)CC2	-27.6
Cc1cnn(Cc2nc(-c3ccc(NC(=O)c4ccccc4F)cc3)oc2C)c1	3.8
COCCC(=O)Nc1ccc(-c2nc(Cn3cccn3)c(C)o2)cc1	94.2
Cc1cc(C)n(Cc2nc(-c3ccc(NC(=O)c4cccc(N(C)C)c4)cc3)oc2C)n1	-56.0
Cc1ccc(CNC(=O)Cn2c(=O)cc(-c3nc(C(C)C)no3)c3ccccc32)cc1	-20.0
Cc1oc(-c2ccc(Cl)cc2)nc1CN1CCCC(C(=O)NC2CCCCCC2)C1 (configuration not stated)	-99.0*
FC(F)(F)CCN1CCCC2(CCN(c3cnccn3)CC2)C1	-5.2
CC(=O)O[C@H]1C(=O)[C@@]2(C)[C@H]([C@H](OC(=O)c3ccccc3)[C@]3(O)C[C@H](OC(=O)[C@H](O)C(NC(=O)c4ccccc4)c4ccccc4)C(C)=C1C3(C)C)[C@]1(OC(C)=O)CO[C@@H]1C[C@@H]2O (some centres not stated)	-95.5*
Cc1ccccc1CNC(=O)c1nc(N2CCOCC2)c2ccccc2n1	-35.5
CCO[C@@H]1CC[C@@H]2[C@H]1OCCN2C(=O)/C=C/c1cccs1	87.4
CCN(C)C(=O)c1ccc(-c2cc(O)cc(CCC3CCCCN3)c2)nc1 (configuration not stated)	-42.5
COc1ccc(CC(=O)Nc2ncn[nH]2)cc1OC	-36.4
COc1cc2nc(-c3ccccc3)nc(N3CCCC3)c2cc1OC	-8.6
CN(CCC(=O)Nc1cccc(Cl)c1)CC1(CO)CCOCC1	-6.0
Cc1oc(C2CCN(C(=O)c3ccc(C(F)(F)F)cc3)CC2)nc1C(=O)N1CCCC1	6.2
CCN1CC2CCCC(C1)C2CC(=O)Nc1cccc(F)c1 (configuration not stated)	2.5
COc1ccc(C(=O)Nc2ccc(-c3nc(-c4ccccc4)co3)cc2)cc1OC	8.4
O=C(CCN1CCOCC1)c1cc2ccc(-c3cccc(Cl)c3)cn2c1-c1cocn1	-1.4
Cc1noc(C)c1S(=O)(=O)NCC(=O)N1CCCN(Cc2ccccn2)CC1	0.5
N#Cc1cccc(C(=O)N2CCC3C2CC(=O)N3Cc2ccncc2)c1 (configuration not stated)	-30.8
SMILES	Tg IFNy HTS
Cc1oc(-c2ccc(NC(=O)c3ccccc3Br)cc2)nc1Cn1cccn1	-93.7*
Cc1ccc(C)c(C(=O)Nc2ccc(-c3nc(Cn4nc(C)cc4C)c(C)o3)cc2)c1	-75.1*
COc1ccccc1-n1ccnc1-c1ccc(OCC(N)=O)cc1	8.0
COc1cc(OC)c(NC(=O)NCC(c2cccnc2)c2cn(C)c3ccccc23)cc1Cl (configuration not stated)	i
CCn1nc(C(C)C)cc1C(=O)N1C[C@H](O)C[C@H]1C(=O)OC	0.1
COc1ccc(Cl)cc1NC(=O)Cn1ncc2c(N3CCCC3)ncnc21	-81.0*
CCOCCC(=O)N1CCc2c(c(C(=O)O)nn2C)C1	10.7
CCOc1ccc(NC(=O)N2CCC3(CC2)c2cccn2-c2ccc(C)cc2N3CC)cc1	155.6
O=c1c2snc(-c3ccc(Cl)cc3)c2ncn1CCc1ccccc1	29.8
O=C(c1cccc(F)c1)N1CCc2c([nH]c3ccccc23)C1c1cccnc1 (configuration not stated)	-96.3*
COc1c(C)cc(-c2cncc(C(N)=O)c2)cc1C	-4.6
CCN1C(=O)N(Cc2cccc(OC)c2)C(=O)C12CCN(Cc1ccc(N3CCCC3)cc1)CC2	-13.8
Cc1cc(Cl)ccc1OCCCC(=O)NO	-82.5*
O=C1CN(C(=O)c2c(F)cccc2Cl)CC(OCc2ccccc2)CN1Cc1cccnc1 (configuration not stated)	11.4
CCN(CC)C1CCN(C(=O)c2cc(-n3cccn3)ccc2Cl)CC1	3.0
O=C(NCCCc1cccnc1)C1CCCN(C2CCN(C(=O)C3CC3)CC2)C1 (configuration not stated)	-0.1
COc1cccc(-c2ccc3c(c2)O[C@@H](CN(C)Cc2cccnc2)[C@@H](C)CN([C@@H](C)CO)S3(=O)=O)c1	-54.6
Cc1c(C(=O)N2C[C@H](C(=O)O)[C@@H](c3ccc(F)cc3)C2)cnn1C	-10.7
O=C(c1cc2cccnc2n(Cc2ccc(F)cc2)c1=O)N1CCN(Cc2ccccc2)CC1	-30.5
CCOc1ncccc1-c1ccc(C)nc1N	-90.0*
CN(C)C(=O)N1CCN(c2ccc3ccc(C(=O)NCCc4ccccc4)cn23)CC1	-2.5
C=CCN(Cc1ccccc1OC)C(=O)C1CCN(C(C)=O)CC1	3.6
O=C(NCCc1csc(-c2ccc(F)cc2)n1)c1ccc(F)cc1	-79.0*
COc1ccc(S(=O)(=O)N(C)Cc2nc(-c3cccc(Cl)c3)oc2C)cc1	-98.9*
